# Data published in PMC7862700, “An all-to-all approach to the identification of sequence-specific readers for epigenetic DNA modifications on cytosine”.
# Legend:
# Assay in all cases: DAPPL (digital affinity profiling via proximity ligation, sequencing); 10 mM Tris-HCl pH 7.5, 50 mM NaCl, 1 mM DTT, 4% glycerol, room temperature, 30 min; GST-TFs on glutathione beads, 16-mer random dsDNA library, 0.1% formaldehyde crosslink after washing; high values mean tight binding
# FEV = target: T1, FEV (Homo sapiens, UniProt Q99581 1-238); conditions: protein: recombinant; tags: N-terminal GST; dsDNA, one strand shown
# T1 sequence: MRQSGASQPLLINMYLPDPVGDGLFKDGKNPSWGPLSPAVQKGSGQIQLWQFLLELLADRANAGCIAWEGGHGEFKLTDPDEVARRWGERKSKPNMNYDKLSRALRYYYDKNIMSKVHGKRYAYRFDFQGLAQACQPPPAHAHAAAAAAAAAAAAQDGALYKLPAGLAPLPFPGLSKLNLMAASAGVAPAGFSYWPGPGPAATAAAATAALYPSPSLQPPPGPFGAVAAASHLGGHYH
# Method in brief: (§1)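 Beads coated with glutathione captured GST-fused human transcription factors that had been expressed in yeast, and the factors were then given DNA barcodes and pooled with a tag-only sample. The pools were incubated with 200 nmole of a random double-stranded 16-mer DNA library in Tris/NaCl/DTT/glycerol buffer for 30 min at room temperature, washed, crosslinked with 0.1% formaldehyde and proximity-ligated with BsaI/T4 ligase at 37 °C for 1 h. PCR amplification and Illumina NextSeq500 sequencing came last. Binding signal is each hexamer's read frequency for a factor divided by its frequency for the tag-only sample.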
# ETV5 = ETV5 (Homo sapiens, UniProt P41161 1-510); conditions: protein: recombinant; tags: N-terminal GST; dsDNA, one strand shown
# ETV5, sequence (P41161 whole entry): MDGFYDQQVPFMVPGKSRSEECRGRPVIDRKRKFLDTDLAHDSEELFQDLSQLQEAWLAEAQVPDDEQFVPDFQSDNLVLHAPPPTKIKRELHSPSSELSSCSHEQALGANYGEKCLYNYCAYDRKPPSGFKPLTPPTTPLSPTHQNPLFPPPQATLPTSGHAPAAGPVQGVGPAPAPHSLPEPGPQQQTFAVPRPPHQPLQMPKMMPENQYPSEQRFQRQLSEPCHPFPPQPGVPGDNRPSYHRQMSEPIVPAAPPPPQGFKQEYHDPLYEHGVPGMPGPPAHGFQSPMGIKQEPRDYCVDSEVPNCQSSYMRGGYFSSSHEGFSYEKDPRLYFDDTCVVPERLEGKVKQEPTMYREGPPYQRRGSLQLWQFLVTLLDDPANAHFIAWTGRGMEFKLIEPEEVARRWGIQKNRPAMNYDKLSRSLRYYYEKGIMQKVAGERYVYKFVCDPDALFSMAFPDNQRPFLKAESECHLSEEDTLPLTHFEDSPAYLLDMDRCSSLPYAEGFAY
# Method in brief: as §1
# HSF1 = HSF1 (Homo sapiens, UniProt Q00613 1-529); conditions: protein: recombinant; tags: N-terminal GST; chain copies: 3; dsDNA, one strand shown
# HSF1, sequence (Q00613 whole entry): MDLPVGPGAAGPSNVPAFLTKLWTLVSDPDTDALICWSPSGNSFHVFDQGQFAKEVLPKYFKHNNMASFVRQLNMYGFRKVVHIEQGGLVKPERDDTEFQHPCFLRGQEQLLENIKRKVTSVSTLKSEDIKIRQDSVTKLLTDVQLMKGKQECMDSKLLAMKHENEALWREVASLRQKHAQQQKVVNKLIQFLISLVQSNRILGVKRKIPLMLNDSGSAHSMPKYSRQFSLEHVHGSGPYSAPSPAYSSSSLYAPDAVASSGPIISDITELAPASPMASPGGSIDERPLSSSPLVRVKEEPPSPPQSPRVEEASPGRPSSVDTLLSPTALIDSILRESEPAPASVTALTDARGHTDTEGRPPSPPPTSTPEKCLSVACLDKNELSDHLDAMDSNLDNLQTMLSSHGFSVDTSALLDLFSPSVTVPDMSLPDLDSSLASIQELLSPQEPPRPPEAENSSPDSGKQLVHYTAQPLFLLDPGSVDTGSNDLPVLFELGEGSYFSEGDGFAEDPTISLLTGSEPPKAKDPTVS
# Method in brief: as §1
# SPIC = target: T2, SPIC (Homo sapiens, UniProt Q8N5J4 1-248); conditions: protein: recombinant; tags: N-terminal GST; dsDNA, one strand shown
# T2 sequence: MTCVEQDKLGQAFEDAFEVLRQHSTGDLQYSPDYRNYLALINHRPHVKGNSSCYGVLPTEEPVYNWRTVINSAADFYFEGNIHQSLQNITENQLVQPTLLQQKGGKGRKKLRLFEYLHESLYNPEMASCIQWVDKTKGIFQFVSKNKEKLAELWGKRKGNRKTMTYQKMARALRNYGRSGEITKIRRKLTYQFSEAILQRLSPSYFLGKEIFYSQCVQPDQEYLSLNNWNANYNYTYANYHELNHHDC
# Method in brief: as §1
# ELF4 = ELF4 (Homo sapiens, UniProt Q99607 1-663); conditions: protein: recombinant; tags: N-terminal GST; dsDNA, one strand shown
# ELF4, sequence (Q99607 whole entry): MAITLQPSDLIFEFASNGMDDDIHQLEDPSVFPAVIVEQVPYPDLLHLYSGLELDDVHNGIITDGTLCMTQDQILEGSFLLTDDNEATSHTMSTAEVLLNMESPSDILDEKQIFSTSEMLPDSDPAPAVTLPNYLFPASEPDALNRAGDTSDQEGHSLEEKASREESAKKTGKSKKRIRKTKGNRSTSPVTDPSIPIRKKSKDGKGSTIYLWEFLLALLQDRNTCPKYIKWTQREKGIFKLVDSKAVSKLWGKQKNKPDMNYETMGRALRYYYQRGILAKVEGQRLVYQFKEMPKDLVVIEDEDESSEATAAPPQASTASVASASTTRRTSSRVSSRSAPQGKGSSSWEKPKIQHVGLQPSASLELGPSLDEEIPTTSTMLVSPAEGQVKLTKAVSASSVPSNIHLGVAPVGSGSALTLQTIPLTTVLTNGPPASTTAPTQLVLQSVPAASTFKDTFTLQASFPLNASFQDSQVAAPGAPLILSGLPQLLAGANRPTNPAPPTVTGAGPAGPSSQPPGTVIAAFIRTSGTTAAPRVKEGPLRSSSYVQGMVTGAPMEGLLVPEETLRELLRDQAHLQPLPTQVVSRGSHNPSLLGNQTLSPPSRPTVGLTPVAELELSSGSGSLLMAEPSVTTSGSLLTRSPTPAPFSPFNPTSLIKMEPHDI
# Method in brief: as §1
# ELK4 = target: T3, ELK4 (Homo sapiens, UniProt P28324-2 1-405); conditions: protein: recombinant; tags: N-terminal GST; dsDNA, one strand shown
# T3 sequence: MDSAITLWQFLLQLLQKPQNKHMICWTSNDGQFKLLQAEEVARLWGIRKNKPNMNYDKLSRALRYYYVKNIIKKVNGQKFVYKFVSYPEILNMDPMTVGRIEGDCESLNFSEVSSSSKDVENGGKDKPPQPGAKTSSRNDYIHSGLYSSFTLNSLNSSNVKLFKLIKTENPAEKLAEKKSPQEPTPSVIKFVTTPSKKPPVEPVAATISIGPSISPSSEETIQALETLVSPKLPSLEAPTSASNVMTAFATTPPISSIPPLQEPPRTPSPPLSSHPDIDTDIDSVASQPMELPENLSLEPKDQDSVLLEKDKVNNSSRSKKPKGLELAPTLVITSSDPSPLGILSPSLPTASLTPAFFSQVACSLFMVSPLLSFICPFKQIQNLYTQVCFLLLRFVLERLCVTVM
# Method in brief: as §1
# ETV2 = target: T4, ETV2 (Homo sapiens, UniProt O00321 1-342); conditions: protein: recombinant; tags: N-terminal GST; dsDNA, one strand shown
# T4 sequence: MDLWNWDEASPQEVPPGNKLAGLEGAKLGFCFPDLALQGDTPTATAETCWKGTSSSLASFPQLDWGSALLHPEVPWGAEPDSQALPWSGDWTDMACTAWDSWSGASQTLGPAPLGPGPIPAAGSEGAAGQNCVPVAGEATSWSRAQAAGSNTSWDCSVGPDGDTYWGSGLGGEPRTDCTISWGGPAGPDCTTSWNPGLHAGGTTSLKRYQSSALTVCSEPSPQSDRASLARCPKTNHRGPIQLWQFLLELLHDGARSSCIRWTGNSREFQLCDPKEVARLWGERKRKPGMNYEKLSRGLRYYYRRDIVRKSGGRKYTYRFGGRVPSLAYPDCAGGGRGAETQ
# Method in brief: as §1
# ELF3 = target: T5, ELF3 (Homo sapiens, UniProt P78545 1-371); conditions: protein: recombinant; tags: N-terminal GST; dsDNA, one strand shown
# T5 sequence: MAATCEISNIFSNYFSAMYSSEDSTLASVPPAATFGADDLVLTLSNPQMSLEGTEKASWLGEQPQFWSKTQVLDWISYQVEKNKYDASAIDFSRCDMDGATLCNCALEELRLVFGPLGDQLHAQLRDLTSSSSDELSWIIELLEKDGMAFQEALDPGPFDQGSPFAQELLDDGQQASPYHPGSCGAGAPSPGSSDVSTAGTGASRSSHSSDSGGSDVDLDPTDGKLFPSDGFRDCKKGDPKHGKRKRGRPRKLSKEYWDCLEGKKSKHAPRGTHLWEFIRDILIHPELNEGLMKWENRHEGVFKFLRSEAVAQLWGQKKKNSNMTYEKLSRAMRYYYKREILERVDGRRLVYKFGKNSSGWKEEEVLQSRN
# Method in brief: as §1
# CRX = CRX (Homo sapiens, UniProt O43186 1-299); conditions: protein: recombinant; tags: N-terminal GST; dsDNA, one strand shown
# CRX, sequence (O43186 whole entry): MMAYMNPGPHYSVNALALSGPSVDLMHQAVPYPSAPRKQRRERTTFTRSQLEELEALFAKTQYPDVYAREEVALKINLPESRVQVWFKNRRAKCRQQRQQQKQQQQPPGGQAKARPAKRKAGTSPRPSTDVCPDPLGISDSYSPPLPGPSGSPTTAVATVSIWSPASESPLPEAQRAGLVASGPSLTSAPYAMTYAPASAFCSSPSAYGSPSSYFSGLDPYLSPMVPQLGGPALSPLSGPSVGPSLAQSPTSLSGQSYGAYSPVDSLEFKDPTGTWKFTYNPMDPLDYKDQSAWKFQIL
# Method in brief: as §1
# ETV1 = ETV1 (Homo sapiens, UniProt P50549 1-477); conditions: protein: recombinant; tags: N-terminal GST; dsDNA, one strand shown
# ETV1, sequence (P50549 whole entry): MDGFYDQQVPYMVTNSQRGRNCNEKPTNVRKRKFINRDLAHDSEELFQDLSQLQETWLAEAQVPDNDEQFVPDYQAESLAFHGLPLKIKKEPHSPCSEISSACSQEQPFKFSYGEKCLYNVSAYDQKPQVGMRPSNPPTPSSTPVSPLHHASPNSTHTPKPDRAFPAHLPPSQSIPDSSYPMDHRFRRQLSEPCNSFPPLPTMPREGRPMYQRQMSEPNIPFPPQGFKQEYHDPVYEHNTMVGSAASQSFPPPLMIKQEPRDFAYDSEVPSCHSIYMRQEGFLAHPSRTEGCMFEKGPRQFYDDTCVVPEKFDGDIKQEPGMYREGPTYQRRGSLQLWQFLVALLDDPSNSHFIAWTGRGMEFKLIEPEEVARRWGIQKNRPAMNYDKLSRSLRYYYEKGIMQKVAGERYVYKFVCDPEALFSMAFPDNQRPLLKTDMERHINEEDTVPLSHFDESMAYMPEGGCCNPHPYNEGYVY
# Method in brief: as §1
# ERF = target: T6, ERF (Homo sapiens, UniProt P50548 1-548); conditions: protein: recombinant; tags: N-terminal GST; dsDNA, one strand shown
# T6 sequence: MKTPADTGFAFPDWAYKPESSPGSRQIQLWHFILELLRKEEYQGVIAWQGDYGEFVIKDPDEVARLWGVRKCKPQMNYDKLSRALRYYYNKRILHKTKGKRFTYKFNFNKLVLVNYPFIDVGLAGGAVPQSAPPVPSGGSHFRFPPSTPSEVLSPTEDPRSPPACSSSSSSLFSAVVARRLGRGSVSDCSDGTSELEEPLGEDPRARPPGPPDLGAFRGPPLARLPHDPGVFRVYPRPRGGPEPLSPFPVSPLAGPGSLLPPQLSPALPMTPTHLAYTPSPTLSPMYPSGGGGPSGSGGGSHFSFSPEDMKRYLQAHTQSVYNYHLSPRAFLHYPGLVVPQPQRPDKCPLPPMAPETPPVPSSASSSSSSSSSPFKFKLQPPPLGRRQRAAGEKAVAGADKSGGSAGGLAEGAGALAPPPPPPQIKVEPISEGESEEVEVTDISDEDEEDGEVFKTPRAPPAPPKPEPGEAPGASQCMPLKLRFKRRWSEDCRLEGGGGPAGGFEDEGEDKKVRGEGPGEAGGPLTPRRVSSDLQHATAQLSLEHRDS
# Method in brief: as §1
# ETV3L = target: T7, ETV3L (Homo sapiens, UniProt Q6ZN32 1-361); conditions: protein: recombinant; tags: N-terminal GST; dsDNA, one strand shown
# T7 sequence: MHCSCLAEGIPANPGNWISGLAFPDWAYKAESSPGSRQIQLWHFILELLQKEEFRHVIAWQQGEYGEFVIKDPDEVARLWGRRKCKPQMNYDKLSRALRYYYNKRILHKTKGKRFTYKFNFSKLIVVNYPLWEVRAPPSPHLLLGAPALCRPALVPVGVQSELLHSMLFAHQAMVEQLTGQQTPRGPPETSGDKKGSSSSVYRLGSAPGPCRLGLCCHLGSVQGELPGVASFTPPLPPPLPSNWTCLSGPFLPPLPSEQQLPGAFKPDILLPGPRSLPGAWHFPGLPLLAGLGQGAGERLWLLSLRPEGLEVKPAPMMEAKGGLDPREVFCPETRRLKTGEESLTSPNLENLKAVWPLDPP
# Method in brief: as §1
# ETS2 = target: T8, ETS2 (Homo sapiens, UniProt P15036 1-469); conditions: protein: recombinant; tags: N-terminal GST; dsDNA, one strand shown
# T8 sequence: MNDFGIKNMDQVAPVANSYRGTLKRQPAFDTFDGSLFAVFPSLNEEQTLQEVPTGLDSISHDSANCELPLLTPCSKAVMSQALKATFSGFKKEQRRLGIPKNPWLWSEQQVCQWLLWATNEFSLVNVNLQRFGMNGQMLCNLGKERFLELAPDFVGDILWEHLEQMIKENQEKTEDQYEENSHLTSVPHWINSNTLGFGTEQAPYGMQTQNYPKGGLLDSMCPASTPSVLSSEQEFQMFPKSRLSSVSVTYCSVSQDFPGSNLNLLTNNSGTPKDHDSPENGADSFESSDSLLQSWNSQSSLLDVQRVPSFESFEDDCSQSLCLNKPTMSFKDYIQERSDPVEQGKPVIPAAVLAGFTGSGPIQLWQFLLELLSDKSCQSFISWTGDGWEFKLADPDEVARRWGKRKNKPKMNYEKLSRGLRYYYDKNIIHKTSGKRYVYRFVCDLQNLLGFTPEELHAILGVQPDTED
# Method in brief: as §1
# SPDEF = target: T9, SPDEF (Homo sapiens, UniProt O95238 1-335); conditions: protein: recombinant; tags: N-terminal GST; dsDNA, one strand shown
# T9 sequence: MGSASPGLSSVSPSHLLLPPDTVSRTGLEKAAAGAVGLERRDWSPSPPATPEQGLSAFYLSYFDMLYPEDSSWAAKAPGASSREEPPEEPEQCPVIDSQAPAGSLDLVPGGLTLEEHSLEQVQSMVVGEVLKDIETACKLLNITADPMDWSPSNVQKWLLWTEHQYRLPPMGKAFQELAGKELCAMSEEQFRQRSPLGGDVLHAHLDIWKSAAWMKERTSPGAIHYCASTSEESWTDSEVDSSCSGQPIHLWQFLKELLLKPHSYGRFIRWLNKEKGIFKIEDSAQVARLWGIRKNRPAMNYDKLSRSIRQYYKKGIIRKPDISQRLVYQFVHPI
# Method in brief: as §1
# ETV7 = target: T10, ETV7 (Homo sapiens, UniProt Q9Y603 1-341); conditions: protein: recombinant; tags: N-terminal GST; dsDNA, one strand shown
# T10 sequence: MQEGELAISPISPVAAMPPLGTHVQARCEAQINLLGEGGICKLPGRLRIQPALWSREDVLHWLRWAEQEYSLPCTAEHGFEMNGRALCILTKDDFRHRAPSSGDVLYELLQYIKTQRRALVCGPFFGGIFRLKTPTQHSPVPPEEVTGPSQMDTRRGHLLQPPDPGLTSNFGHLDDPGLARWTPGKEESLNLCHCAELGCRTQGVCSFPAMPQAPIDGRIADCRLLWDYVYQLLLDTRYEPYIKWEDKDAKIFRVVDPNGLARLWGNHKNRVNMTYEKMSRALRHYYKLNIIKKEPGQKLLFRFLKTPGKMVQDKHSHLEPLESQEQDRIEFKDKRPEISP
# Method in brief: as §1
# ELF5 = target: T11, ELF5 (Homo sapiens, UniProt Q9UKW6-2 1-255); conditions: protein: recombinant; tags: N-terminal GST; dsDNA, one strand shown
# T11 sequence: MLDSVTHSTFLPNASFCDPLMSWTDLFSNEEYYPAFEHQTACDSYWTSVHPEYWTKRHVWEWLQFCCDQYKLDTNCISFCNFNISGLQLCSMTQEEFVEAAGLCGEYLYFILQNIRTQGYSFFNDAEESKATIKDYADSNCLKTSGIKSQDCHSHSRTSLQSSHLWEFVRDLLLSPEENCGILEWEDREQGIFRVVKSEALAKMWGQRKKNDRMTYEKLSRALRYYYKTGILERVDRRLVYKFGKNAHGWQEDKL
# Method in brief: as §1
# ETV3 = target: T12, ETV3 (Homo sapiens, UniProt P41162-2 1-143); conditions: protein: recombinant; tags: N-terminal GST; dsDNA, one strand shown
# T12 sequence: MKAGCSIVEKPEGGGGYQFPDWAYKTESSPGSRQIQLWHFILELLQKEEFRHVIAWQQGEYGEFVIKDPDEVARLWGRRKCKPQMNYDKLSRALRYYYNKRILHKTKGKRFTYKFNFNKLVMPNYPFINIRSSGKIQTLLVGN
# Method in brief: as §1
# ETV6 = ETV6 (Homo sapiens, UniProt P41212 1-452); conditions: protein: recombinant; tags: N-terminal GST; dsDNA, one strand shown
# ETV6, sequence (P41212 whole entry): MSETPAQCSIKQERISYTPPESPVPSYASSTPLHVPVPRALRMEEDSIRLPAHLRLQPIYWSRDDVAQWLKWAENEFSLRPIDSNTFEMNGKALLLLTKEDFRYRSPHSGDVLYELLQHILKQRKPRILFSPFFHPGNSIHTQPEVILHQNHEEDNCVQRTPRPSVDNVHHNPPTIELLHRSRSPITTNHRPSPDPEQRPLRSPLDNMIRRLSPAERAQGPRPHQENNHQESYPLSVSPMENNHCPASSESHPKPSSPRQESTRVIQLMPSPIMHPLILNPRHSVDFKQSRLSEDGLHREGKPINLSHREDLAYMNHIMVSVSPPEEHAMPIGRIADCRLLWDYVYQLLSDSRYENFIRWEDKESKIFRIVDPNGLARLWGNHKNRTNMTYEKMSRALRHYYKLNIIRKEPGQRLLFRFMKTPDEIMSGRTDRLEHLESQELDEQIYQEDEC
# Method in brief: as §1
sequence,measurement,setting,value
TGAATA,binding signal,FEV,"1.06 fold enrichment (6-mer frequency, TF over GST control)"
same,binding signal,ETV5,"1.13 fold enrichment (6-mer frequency, TF over GST control)"
same,binding signal,HSF1,"1.24 fold enrichment (6-mer frequency, TF over GST control)"
same,binding signal,SPIC,"1.22 fold enrichment (6-mer frequency, TF over GST control)"
same,binding signal,ELF4,"1.13 fold enrichment (6-mer frequency, TF over GST control)"
same,binding signal,ELK4,"1.12 fold enrichment (6-mer frequency, TF over GST control)"
same,binding signal,ETV2,"1 fold enrichment (6-mer frequency, TF over GST control)"
same,binding signal,ELF3,"1.08 fold enrichment (6-mer frequency, TF over GST control)"
same,binding signal,CRX,"1.16 fold enrichment (6-mer frequency, TF over GST control)"
same,binding signal,ETV1,"1.15 fold enrichment (6-mer frequency, TF over GST control)"
same,binding signal,ERF,"1.16 fold enrichment (6-mer frequency, TF over GST control)"
same,binding signal,ETV3L,"1.11 fold enrichment (6-mer frequency, TF over GST control)"
same,binding signal,ETS2,"1.05 fold enrichment (6-mer frequency, TF over GST control)"
same,binding signal,SPDEF,"1.09 fold enrichment (6-mer frequency, TF over GST control)"
same,binding signal,ETV7,"1.05 fold enrichment (6-mer frequency, TF over GST control)"
same,binding signal,ELF5,"1.07 fold enrichment (6-mer frequency, TF over GST control)"
same,binding signal,ETV3,"1.14 fold enrichment (6-mer frequency, TF over GST control)"
same,binding signal,ETV6,"1.08 fold enrichment (6-mer frequency, TF over GST control)"
